Screen size: about 63,000 compounds; about 1,100 (1.7%) were called active. Many of the other results were omitted from the sample, so actives are more common in it than they were. Potency and affinity values are given separately. Values without a mark were called inactive. No stated cut-off is given here; in the data, active means cytotoxicity above about 50%; inactive means the rest.

The assay in a line: HPDE-C7 pancreatic duct cell viability loss – fluorescence, HTS (AID 430).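 Further: cells exposed to compound for 48 hours before viability readout; 0% = vehicle and 100% = reference cytotoxic drug.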 The note with it: HPDE-C7 pancreatic duct cells viability, at 10 µM, stronger effect = higher value.
Regarding `Cc1nn(C)c(C)c1S(=O)(=O)N1CCCC(C(=O)NCC2COc3ccccc3O2)C1` (centres undefined), the cytotoxicity is -4%.

For `Cc1ccc2[nH]c3c(c2c1)CN(C(=O)CN1CCCc2ccccc21)CC3`, the cytotoxicity is 55.8% (active).

As to `Cc1c(C(=O)O)sc2ncnc(N3CCCCC3C)c12` (centres undefined), the cytotoxicity is 9.8%.

Consider `Cc1ccc(C(N)=O)cc1S(=O)(=O)Nc1cccc(C)c1C`, for which the cytotoxicity is 18.4%.

For `COc1ccccc1CN1C(=O)[C@@H]2C(CCC(N)=O)NC3(C(=O)Nc4c3ccc(Cl)c4C)[C@@H]2C1=O` (some centres undefined), the cytotoxicity was -5.3%.

As for `COc1ccc(C(=O)CSc2nnc(-c3ccc(S(=O)(=O)N4CCOCC4)cc3)o2)cc1`, the cytotoxicity was 56.1% (active).

With `CC1CC(=O)N(CC(=O)N2CCCC2)c2ccccc2S1` (centres undefined), the cytotoxicity is -19.6%.

With `N#Cc1c(-c2ccccc2)cc(C2CC2)nc1N`, the cytotoxicity is -2.8%.

On to `Cc1cccc(-n2nnc(C(=O)Nc3ccc(F)cc3)c2N)c1`, for which the cytotoxicity was 15.2%.

Turning to `O=C(CN(C(=O)CNC(=O)c1ccco1)c1ccc2c(c1)OCO2)NC1CCCCC1`, the cytotoxicity is -31.1%.

In the case of `COc1cccc(NC(=O)CNC(=O)c2ccc(F)cc2)c1`, the cytotoxicity was -1%.

As for `Cc1ccc2c(c1)c1c3n2CCN(C(=O)C2CC2)C3CCC1` (centres undefined), the cytotoxicity is -6.9%.

Regarding `CCN1C(=O)C2(C(C#N)=C(N)Oc3c2c(C)nn3-c2ccccc2)c2ccccc21` (centres undefined), the cytotoxicity was -16%.

With `O=C(NCC1(N2CCOCC2)CCCCC1)c1ccc(Cl)c(S(=O)(=O)NCc2ccco2)c1`, the cytotoxicity was -1.6%.

On to `CCOC(=O)c1ccc(-n2c(=O)[nH]c3ccccc3c2=O)cc1`, for which the cytotoxicity was -12.3%.

Take `CCc1n[nH]c2c1/C(=N\O)CC(c1ccccc1)C2` (centres undefined): the cytotoxicity was -1.4%.

Turning to `Cc1ccc(S(=O)(=O)NC(=O)Nn2c(C)nnc2C)cc1`, the cytotoxicity is -7.7%.

Consider `CCn1c(=N)c(C(N)=O)cc2c(=O)n3cccc(C)c3nc21`, for which the cytotoxicity is 3.5%.

`COc1cccc2c1C(=O)c1c(O)c3c(c(O)c1C2=O)C[C@@](O)(C(C)=O)C[C@@H]3O[C@H]1C[C@H](N)[C@H](O)[C@H](C)O1`: the cytotoxicity was 108% (active).

Turning to `Cc1cccc(OCCC(=O)Nc2ccc(S(=O)(=O)N3CCCC3)cc2)c1`, the cytotoxicity is -7%.

Turning to `Nc1nc(-c2ccccc2)cc(N2CCCCC2)n1`, the cytotoxicity was 50.6% (active).

On to `CCN(CCCNC(=O)C1CCN(S(=O)(=O)CC)CC1)c1ccccc1`, for which the cytotoxicity was -4%.

`Cc1ccc(S(=O)(=O)n2nc(OC(=O)c3c(-c4ccccc4Cl)noc3C)cc2N)cc1`: the cytotoxicity is 79.3% (active).

On to `Cc1c(C(=O)O)c2cc(O)ccc2n1-c1ccccc1`, for which the cytotoxicity is 4.3%.

As to `CN(Cc1ccccc1)S(=O)(=O)c1ccc(C(=O)Nc2nnc(C3CC3)o2)cc1`, the cytotoxicity was 28.3%.

For the compound `CCc1nc2ccccc2c(C(=O)OCC(=O)NCCCN2CCCC2=O)c1C`, the cytotoxicity is -4.2%.

For `Nc1nc(Cl)nc2c1ncn2[C@@H]1O[C@H](CO)[C@@H](O)[C@H]1O`, the cytotoxicity is 8.6%.

Take `O=C1c2ccccc2-c2onc3ccc(NCCCn4ccnc4)c1c23`: the cytotoxicity is 20.3%.

Take `CCOc1ccccc1CNC(=O)C1CCN(c2nc3ccccc3o2)CC1`: the cytotoxicity is -9.3%.

Regarding `O=C(CN1CCN(c2ccccc2)CC1)Nc1nnc(-c2ccccc2)s1`, the cytotoxicity was 7.8%.

For the compound `CCc1cc(=O)oc2cc(C)cc(O)c12`, the cytotoxicity was 0%.

Regarding `COc1ccc(Br)cc1C(=O)Nc1cccc(NC(=O)c2ccco2)c1`, the cytotoxicity is 42.6%.

Regarding `O=C(NCc1ccco1)c1cc2ccccc2c(=O)o1`, the cytotoxicity was -3.4%.

As to `O=C(Nc1ccon1)c1cccc(S(=O)(=O)N2CCCC2)c1`, the cytotoxicity is -18.1%.

On to `CCOC(=O)CSc1nnc([C@@H](NC(=O)OC(C)(C)C)C(C)C)o1`, for which the cytotoxicity is 8.2%.

`COc1ccc(Cl)c(Cn2c(NCC(C)O)nc3c2c(=O)n(C)c(=O)n3C)c1` (centres undefined): the cytotoxicity was -9.9%.

`COc1ccc(C(=O)N2CCN(c3cccc(Cl)c3)CC2)c(OC)c1`: the cytotoxicity is 44.1%.

As to `Cc1cccc(-c2nc(CS(=O)CC(=O)NC3CCCC3)c(C)o2)c1` (centres undefined), the cytotoxicity was 10.3%.

Take `CCN(CC)CCCNC(=O)Cn1ncc2c(=O)oc3ccc(C)cc3c21`: the cytotoxicity was 1.6%.

For `CC1CC(C)CN(S(=O)(=O)c2ccc(C(=O)Nc3nnc(-c4cccs4)o3)cc2)C1` (centres undefined), the cytotoxicity is 69.8% (active).

Consider `CCOC(=O)CSC1=C(C#N)C(c2sccc2C)CC(=O)N1` (centres undefined), for which the cytotoxicity is 63.5% (active).

In the case of `CCC(=O)c1ccc(O)cc1`, the cytotoxicity was -18.7%.

With `N#CC1=C(N)Oc2cc(N)ccc2C1C1CCCCC1` (centres undefined), the cytotoxicity was 22.2%.

As to `Cc1csc(C(C#N)C(=O)c2ccncc2)n1` (centres undefined), the cytotoxicity was -11%.

Regarding `COc1ccccc1NC(=O)CN(c1ccc(C)cc1)S(=O)(=O)c1c(C)n[nH]c1C`, the cytotoxicity was 4.4%.

Turning to `CC1(C)COCN1S(=O)(=O)c1ccc(C(=O)Nc2nnc(-c3ccc(Cl)s3)o2)cc1`, the cytotoxicity was 95.1% (active).

With `O=C1CC(N2CCN(c3ccc(F)cc3)CC2)C(=O)N1Cc1cccs1` (centres undefined), the cytotoxicity is -1.7%.

`Cc1cc2c(cc1C)NC(CC(=O)NCc1ccccc1)C(=O)N2` (centres undefined): the cytotoxicity is 1.1%.

Consider `Cc1cc(C)c2cc(C#N)c(SCC(=O)NCC3CCCO3)nc2c1` (centres undefined), for which the cytotoxicity is -15.1%.

Consider `COc1ccc(C(=O)OCC(=O)NCc2ccco2)cc1OC`, for which the cytotoxicity was -14.8%.

Consider `Cc1nnc2n1N=CC=C(c1ccccc1)S2`, for which the cytotoxicity was 57.5% (active).

With `COc1ccc2noc3c2c1C(=O)c1ccccc1-3`, the cytotoxicity is 45.8%.

As for `COC(=O)C1C(c2ccccc2)C(C(=O)N2CCOCC2)C1c1ccccc1` (centres undefined), the cytotoxicity is -2.2%.

As to `COc1ccc(-c2noc(CCC(=O)N3CCN(Cc4ccccc4)CC3)n2)cc1`, the cytotoxicity is -6.2%.

In the case of `CCOc1ccccc1-n1nnnc1SCC(=O)Nc1cc2oc3ccccc3c2cc1OC`, the cytotoxicity is 43.6%.

With `CCOC(=O)c1cnc(SCC(=O)Nc2nnc(CC)s2)nc1N`, the cytotoxicity was -4.3%.

As for `Cc1csc(NC(=O)CSc2nc(C)nc3c2c(=O)n(C)c(=O)n3C)n1`, the cytotoxicity is -1.2%.

Turning to `Cc1cc(C)c(C#N)c(SCC(=O)CC(=O)OC(C)C)n1`, the cytotoxicity is 34.5%.

As to `CC(C)(C)Nc1cccccc1=O`, the cytotoxicity is -8%.

As to `C=CCn1cnc2c(c1=O)c1nc3ccccc3nc1n2-c1ccccc1`, the cytotoxicity is 1.4%.

In the case of `CCCc1cc(N2CCCC(C(=O)Nc3cc(Cl)ccc3OC)C2)n2ncnc2n1` (centres undefined), the cytotoxicity is -9.9%.

For the compound `CCCS(=O)(=O)N1CCC(C(=O)NCCN2CCCC2)CC1`, the cytotoxicity is 2.1%.

As for `O=c1c(C=NCCCn2ccnc2)c(-c2ccccc2)[nH]n1-c1nc2ccccc2s1`, the cytotoxicity was 57.5% (active).

On to `O=c1[nH]c2ccc(Cl)cc2c(-c2ccccc2)c1N1CCOCC1`, for which the cytotoxicity is 0.9%.

In the case of `CCOc1ccc(N(CC(=O)N2CCc3ccccc32)S(=O)(=O)c2c(C)noc2C)cc1`, the cytotoxicity is -26.9%.

For `COc1cc(C2=NOC(C(=O)NCc3ccco3)C2)cc(OC)c1OC` (centres undefined), the cytotoxicity is 32.6%.

In the case of `CCOC(=O)c1cn(CC)c2cc(N3CCCCC3)c(F)cc2c1=O`, the cytotoxicity is 3.7%.

`COc1ccc(-n2c(Cc3cccn3C)nnc2SCC(=O)NCc2ccco2)cc1`: the cytotoxicity was -5%.

For the compound `O=C(CCCC(=O)N(CC(=O)NC1CCCC1)C1CCCC1)Nc1ccccn1`, the cytotoxicity was -20.8%.

As for `c1ccc(-c2oc3ncnc(NCCCN4CCOCC4)c3c2-c2ccccc2)cc1`, the cytotoxicity was 48.6%.

Take `CS(=O)(=O)c1ccc2nc(NC(=O)Oc3ccccc3)sc2c1`: the cytotoxicity was 3.4%.

`c1ccc(-c2nc(N3CCCCCC3)nc(-n3ccnc3)n2)cc1`: the cytotoxicity was -19.9%.

Regarding `CCN(Cc1ccccc1)S(=O)(=O)c1ccc(C(=O)Nc2nnc(-c3ccccc3OC)o2)cc1`, the cytotoxicity was 35.6%.

As for `CCOc1cc(NC(=O)c2ccco2)c(OCC)cc1NC(=O)Cc1ccc(OC)c(OC)c1`, the cytotoxicity is -12%.

Turning to `CCCCCC/C(=N/O)c1ccccn1`, the cytotoxicity is 51.4% (active).

For `Cc1occc1C(=O)Nc1cccc(C(=O)NCc2ccccc2)c1`, the cytotoxicity is -18%.

Regarding `O=C(c1ccco1)N1CCN(Cc2ccc(Cl)cc2)CC1`, the cytotoxicity was -3.7%.

Regarding `CCOc1ccc(NS(=O)(=O)c2cc(Cl)ccc2OC)cc1`, the cytotoxicity was -8.2%.

Consider `CCOc1ccc(NC(=O)c2cccc(-n3cnnn3)c2)cc1`, for which the cytotoxicity is 0.4%.

Regarding `O=C(NCc1ccc2c(c1)OCO2)c1nnc(Cc2ccc(Cl)cc2)o1`, the cytotoxicity was -0.3%.

With `COc1cc(C2Nc3cccc4cccc(c34)N2)cc(OC)c1O`, the cytotoxicity is 56.8% (active).

Take `CC1(C)CC(=O)C2=C(C1)NC(SCC(=O)Nc1ccccc1)=C(C#N)C2c1ccco1` (centres undefined): the cytotoxicity is -16.1%.

As to `Cc1cc(N2C(=O)C(=O)/C(=C(/O)c3ccc(F)cc3)C2c2ccc(Cl)cc2)no1` (centres undefined), the cytotoxicity is 34.6%.

Take `c1ccc(CN2CCN(c3ncccn3)CC2)nc1`: the cytotoxicity was 6%.

Consider `CC1CCN(S(=O)(=O)c2ccc(NC(=O)c3cccs3)cc2)CC1`, for which the cytotoxicity was 19.6%.

For `O=C(NCC(=O)N(Cc1ccc(F)cc1)C(C(=O)NC1CCCC1)c1ccco1)c1ccco1` (centres undefined), the cytotoxicity is -8.4%.

Consider `CC(C)(C)NC(=O)CSc1nnc(-c2ccco2)n1Cc1ccco1`, for which the cytotoxicity was -15.8%.

Take `CCOc1ccccc1NC(=O)Cn1nnc(C(=O)Nc2ccccc2Cl)c1N`: the cytotoxicity is 8.3%.

As to `CCCOc1ccc(NC2=CC(=O)CC(C)(C)C2)cc1`, the cytotoxicity is -2.4%.

`O=C(Nc1nnc(C2CCCCC2)s1)c1ccc(Br)s1`: the cytotoxicity is 7%.

Take `Cc1ccc2nc(Nc3nc(=O)c4ccccc4n3C)nc(C)c2c1`: the cytotoxicity was 13.7%.

`COc1cccc2sc(N(C)c3ccccc3)nc12`: the cytotoxicity is -14%.

On to `COc1cc(-c2nnc(COc3ccc4ccccc4c3)o2)cc(OC)c1OC`, for which the cytotoxicity is 34.6%.

As for `O=C(COc1cnc2ccccc2n1)NCCC1=CCCCC1`, the cytotoxicity is -1.1%.

`O=C(NCc1ccccn1)c1ccc(COc2ccc(Cl)cc2)o1`: the cytotoxicity was 4.2%.

`COc1ccc(Cn2nnnc2CN2CCC(c3nc4ccccc4s3)CC2)cc1`: the cytotoxicity was -9.8%.

For `Cc1ccc(-c2[nH]c(=O)n3ccncc23)s1`, the cytotoxicity was -9.9%.

Regarding `COc1ccccc1S(=O)(=O)Cc1ccc(C(=O)NCCN(C)C)o1`, the cytotoxicity was 8%.

With `COc1ccccc1CNC(=O)CN(c1ccc(C)cc1)S(=O)(=O)c1c(C)n[nH]c1C`, the cytotoxicity was 4.9%.

Source of the values: PubChem BioAssay AID430 (Sanford-Burnham Center for Chemical Genomics, 2006).
